Source: the supplement of paper PMC10849652
About 7,900 targets were measured; listed, in parts, are those with a hit and a random draw of the rest. About 0.6% of all pairs of compound and target were hits.

Tests used:
Assay in all cases: log2 fold change, soluble protein after heating vs DMSO (PISA); higher = thermal stabilisation; K562 cells, 10 uM, 30 min; active = over 0.2 and 3.5 SD of the protein, either way, in both replicates (recomputed)
[1] = compound: COC1=CC=C(C=C1)CN2C=CC3=C2C=C(C=C3)C(=O)NO
How it was run: (§1)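 Quantification of soluble protein used TMTpro 16plex LC-MS/MS, with channel sums equalised. Samples were the supernatant after 21,000xg for 90 min of pooled aliquots from K562 cells (2×10^6 cells/mL) treated with 10 μM compound for 30 min, heated for 3 min over 48°C-58°C, and extracted in PBS with 0.5% NP-40 at 4°C. Values, from duplicates, describe thermal stability against control samples on a log2 fold-change scale.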

filanesib = compound: CON(C)C(=O)N1N=C(c2cc(F)ccc2F)S[C@@]1(CCCN)c1ccccc1 [filanesib]
How it was run: as §1

zotarolimus = compound: CO[C@H]1C[C@@H]2CC[C@@H](C)[C@@](O)(O2)C(=O)C(=O)N2CCCC[C@H]2C(=O)O[C@H]([C@H](C)C[C@@H]2CC[C@H](n3cnnn3)[C@H](OC)C2)CC(=O)[C@H](C)/C=C(\C)[C@@H](O)[C@@H](OC)C(=O)[C@H](C)C[C@H](C)/C=C/C=C/C=C/1C [zotarolimus]
How it was run: as §1

idasanutlin = compound: COc1cc(C(=O)O)ccc1NC(=O)[C@@H]1N[C@@H](CC(C)(C)C)[C@](C#N)(c2ccc(Cl)cc2F)[C@H]1c1cccc(Cl)c1F [idasanutlin]
How it was run: as §1

alisertib = compound: COc1cc(Nc2ncc3c(n2)-c2ccc(Cl)cc2C(c2c(F)cccc2OC)=NC3)ccc1C(=O)O [alisertib]
How it was run: as §1

[2] = compound: COc1cc2nc(-c3cc(F)ccc3O)nc(N[C@@H]3CNC[C@H]3C(C)(C)O)c2cc1OC
How it was run: as §1

gefitinib = compound: COc1cc2ncnc(Nc3ccc(F)c(Cl)c3)c2cc1OCCCN1CCOCC1 [gefitinib]
How it was run: as §1

[3] = compound: COc1cccc2cc(-c3nc([C@H]4CC[C@H](C(=O)O)CC4)n4ncnc(N)c34)[nH]c12
How it was run: as §1

lapatinib = compound: CS(=O)(=O)CCNCc1ccc(-c2ccc3ncnc(Nc4ccc(OCc5cccc(F)c5)c(Cl)c4)c3c2)o1 [lapatinib]
How it was run: as §1

pictilisib = compound: CS(=O)(=O)N1CCN(Cc2cc3nc(-c4cccc5[nH]ncc45)nc(N4CCOCC4)c3s2)CC1 [pictilisib]
How it was run: as §1

[4] = compound: CS(=O)(=O)c1ccc(-c2cnc(N)c(C(=O)Nc3ccccc3)n2)cc1
How it was run: as §1

crizotinib = compound: C[C@@H](Oc1cc(-c2cnn(C3CCNCC3)c2)cnc1N)c1c(Cl)ccc(F)c1Cl [crizotinib]
How it was run: as §1

[5] = compound: C[C@@H]1COCCN1C2=NC(=NC(=C2)C3(CC3)S(=O)(=O)C)C4=C5C=CNC5=CC=C4
How it was run: as §1

[6] = compound: C[C@H](C1=CC=C(C=C1)C(=O)NC2=C3C=CNC3=NC=C2)N
How it was run: as §1

duvelisib = compound: C[C@H](Nc1ncnc2nc[nH]c12)c1cc2cccc(Cl)c2c(=O)n1-c1ccccc1 [duvelisib]
How it was run: as §1

gandotinib = compound: Cc1cc(Nc2cc(CN3CCOCC3)c3nc(C)c(Cc4ccc(Cl)cc4F)n3n2)n[nH]1 [gandotinib]
How it was run: as §1

tozasertib = compound: Cc1cc(Nc2cc(N3CCN(C)CC3)nc(Sc3ccc(NC(=O)C4CC4)cc3)n2)n[nH]1 [tozasertib]
How it was run: as §1

[7] = compound: Cc1cc(SCc2sc(-c3ccc(C(F)(F)F)cc3)nc2C)ccc1OCC(=O)O
How it was run: as §1

doramapimod = compound: Cc1ccc(-n2nc(C(C)(C)C)cc2NC(=O)Nc2ccc(OCCN3CCOCC3)c3ccccc23)cc1 [doramapimod]
How it was run: as §1

ispinesib = compound: Cc1ccc(C(=O)N(CCCN)[C@@H](c2nc3cc(Cl)ccc3c(=O)n2Cc2ccccc2)C(C)C)cc1 [ispinesib]
How it was run: as §1

Measured: log2 fold change

ROCK2 (UniProt O75116)
inactive: [1] -0.009 | filanesib -0.006 | zotarolimus 0.023 | idasanutlin 0 | alisertib 0.072 | [2] 0.135 | gefitinib 0.045 | [3] -0.038 | lapatinib -0.029 | pictilisib 0.071 | [4] 0.033 | crizotinib -0.041 | [5] 0.026 | duvelisib 0.025 | gandotinib -0.049 | tozasertib -0.035 | [7] 0.004 | doramapimod 0.007 | ispinesib -0.049
active: [6] 0.392

RBM17 (UniProt Q96I25)
UniProt Q96I25, sequence (Q96I25 whole entry, looked up): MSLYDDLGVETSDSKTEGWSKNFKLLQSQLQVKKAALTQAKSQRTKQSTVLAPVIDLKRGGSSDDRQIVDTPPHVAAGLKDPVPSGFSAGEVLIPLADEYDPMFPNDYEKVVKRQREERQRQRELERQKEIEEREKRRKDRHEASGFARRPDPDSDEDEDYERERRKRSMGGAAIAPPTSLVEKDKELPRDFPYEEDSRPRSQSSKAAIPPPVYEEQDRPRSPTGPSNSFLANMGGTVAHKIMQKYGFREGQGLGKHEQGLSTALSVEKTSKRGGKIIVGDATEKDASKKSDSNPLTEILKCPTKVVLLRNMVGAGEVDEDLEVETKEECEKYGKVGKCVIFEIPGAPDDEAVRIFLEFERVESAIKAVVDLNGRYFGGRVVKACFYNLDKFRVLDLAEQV
inactive: [1] 0.026 | filanesib 0.038 | zotarolimus 0.064 | idasanutlin 0.121 | alisertib -0.055 | [2] -0.031 | gefitinib 0.003 | [3] 0.019 | lapatinib 0 | pictilisib -0.276 | [4] -0.043 | crizotinib -0.065 | [5] 0.106 | [6] 0.02 | duvelisib 0.031 | gandotinib -0.031 | tozasertib 0.057 | [7] 0.106 | doramapimod -0.028 | ispinesib 0.007

RPS6KA2 isoform 2 (UniProt Q15349)
UniProt Q15349, sequence (Q15349 whole entry, looked up): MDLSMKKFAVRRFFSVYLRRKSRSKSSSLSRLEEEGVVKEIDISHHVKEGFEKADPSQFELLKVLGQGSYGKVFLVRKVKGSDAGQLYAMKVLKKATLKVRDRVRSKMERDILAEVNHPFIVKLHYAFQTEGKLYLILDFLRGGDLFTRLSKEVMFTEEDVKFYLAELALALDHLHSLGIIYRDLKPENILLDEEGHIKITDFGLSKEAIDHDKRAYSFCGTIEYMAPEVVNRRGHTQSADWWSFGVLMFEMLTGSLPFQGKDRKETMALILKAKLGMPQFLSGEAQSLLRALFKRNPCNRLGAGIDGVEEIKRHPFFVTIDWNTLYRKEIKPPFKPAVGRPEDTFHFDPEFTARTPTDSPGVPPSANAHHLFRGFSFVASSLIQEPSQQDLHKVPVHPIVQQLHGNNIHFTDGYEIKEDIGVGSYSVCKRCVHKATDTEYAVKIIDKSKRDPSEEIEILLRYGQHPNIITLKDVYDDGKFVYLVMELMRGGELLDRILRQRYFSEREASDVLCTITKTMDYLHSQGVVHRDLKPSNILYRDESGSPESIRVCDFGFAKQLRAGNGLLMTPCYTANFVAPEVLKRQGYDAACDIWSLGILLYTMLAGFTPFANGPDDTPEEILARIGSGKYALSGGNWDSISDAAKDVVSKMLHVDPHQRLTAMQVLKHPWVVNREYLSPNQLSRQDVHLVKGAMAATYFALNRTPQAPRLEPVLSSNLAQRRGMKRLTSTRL
inactive: [1] -0.023 | filanesib -0.006 | zotarolimus 0.016 | idasanutlin -0.033 | alisertib -0.052 | [2] -0.259 | gefitinib -0.078 | [3] 0.001 | lapatinib -0.011 | pictilisib -0.106 | [4] 0.026 | crizotinib -0.148 | [5] 0.128 | [6] -0.057 | duvelisib 0.047 | gandotinib -0.048 | tozasertib 0.042 | [7] 0.063 | doramapimod -0.057 | ispinesib -0.058

RNF220 (UniProt Q5VTB9)
inactive: [1] -0.004 | filanesib 0.108 | zotarolimus 0.062 | idasanutlin -0.006 | alisertib -0.062 | [2] 0.047 | gefitinib -0.032 | [3] 0.002 | lapatinib -0.006 | pictilisib 0.068 | [4] -0.001 | crizotinib 0.096 | [5] -0.003 | [6] -0.042 | duvelisib 0.055 | gandotinib -0.012 | tozasertib 0.043 | [7] -0.011 | doramapimod -0.057 | ispinesib 0.073

RPS15 (UniProt P62841)
active: [6] 0.45
inactive: [1] 0.086 | filanesib 0.192 | zotarolimus -0.082 | idasanutlin 0.049 | alisertib -0.107 | [2] 0.027 | gefitinib 0.008 | [3] -0.147 | lapatinib -0.01 | pictilisib -0.054 | [4] 0.032 | crizotinib 0 | [5] -0.174 | duvelisib -0.078 | gandotinib 0.137 | tozasertib -0.071 | [7] -0.045 | doramapimod 0.032 | ispinesib -0.003

RAB9A (UniProt P51151)
inactive: [1] 0.022 | filanesib -0.074 | zotarolimus 0.024 | idasanutlin -0.026 | alisertib -0.021 | [2] 0.008 | gefitinib 0.015 | [3] 0.067 | lapatinib -0.026 | pictilisib -0.011 | [4] 0.007 | crizotinib -0.119 | [5] -0.006 | [6] -0.044 | duvelisib 0.04 | gandotinib 0 | tozasertib 0.018 | [7] 0.016 | doramapimod 0.018 | ispinesib -0.168

RAB5C isoform 2 (UniProt P51148)
inactive: [1] -0.002 | filanesib -0.053 | zotarolimus -0.015 | idasanutlin -0.055 | alisertib -0.095 | [2] 0.015 | gefitinib 0.013 | [3] 0.038 | lapatinib -0.027 | pictilisib -0.017 | [4] -0.015 | crizotinib 0.099 | [5] 0.015 | [6] -0.092 | duvelisib 0.011 | gandotinib -0.021 | tozasertib -0.029 | [7] 0.014 | doramapimod 0.013 | ispinesib 0.054

SIDT2 isoform 2 (UniProt Q8NBJ9)
UniProt Q8NBJ9, sequence (Q8NBJ9 whole entry, looked up): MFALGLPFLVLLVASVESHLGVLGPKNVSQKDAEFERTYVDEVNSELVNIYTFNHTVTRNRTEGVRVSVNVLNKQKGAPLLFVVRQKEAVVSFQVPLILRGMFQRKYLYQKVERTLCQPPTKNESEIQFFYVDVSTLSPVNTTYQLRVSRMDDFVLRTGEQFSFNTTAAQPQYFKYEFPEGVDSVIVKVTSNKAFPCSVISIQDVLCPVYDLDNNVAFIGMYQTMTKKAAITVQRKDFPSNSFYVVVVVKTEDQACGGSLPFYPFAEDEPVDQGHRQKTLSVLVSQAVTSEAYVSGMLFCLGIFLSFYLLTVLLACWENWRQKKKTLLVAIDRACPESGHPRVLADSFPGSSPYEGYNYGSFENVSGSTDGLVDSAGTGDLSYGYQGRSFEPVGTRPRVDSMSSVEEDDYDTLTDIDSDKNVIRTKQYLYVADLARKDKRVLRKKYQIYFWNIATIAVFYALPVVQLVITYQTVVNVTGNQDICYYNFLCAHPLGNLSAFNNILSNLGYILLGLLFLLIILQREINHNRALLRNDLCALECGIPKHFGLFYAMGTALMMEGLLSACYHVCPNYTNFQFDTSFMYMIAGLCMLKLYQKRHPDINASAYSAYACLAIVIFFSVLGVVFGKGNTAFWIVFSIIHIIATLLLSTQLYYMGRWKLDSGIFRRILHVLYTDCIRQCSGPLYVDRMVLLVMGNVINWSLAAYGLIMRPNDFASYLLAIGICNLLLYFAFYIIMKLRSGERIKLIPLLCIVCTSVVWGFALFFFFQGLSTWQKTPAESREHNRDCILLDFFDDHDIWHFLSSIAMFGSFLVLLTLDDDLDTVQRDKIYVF
inactive: [1] -0.062 | filanesib -0.08 | zotarolimus 0.127 | idasanutlin 0.01 | alisertib 0.082 | [2] -0.065 | gefitinib -0.207 | [3] 0.009 | lapatinib 0.004 | pictilisib 0.044 | [4] 0.132 | crizotinib -0.026 | [5] -0.017 | [6] -0.004 | duvelisib 0.059 | gandotinib 0.006 | tozasertib 0.004 | [7] -0.186 | doramapimod 0.254 | ispinesib -0.143

RAB3GAP2 (UniProt Q9H2M9)
UniProt Q9H2M9, sequence (Q9H2M9 whole entry, looked up): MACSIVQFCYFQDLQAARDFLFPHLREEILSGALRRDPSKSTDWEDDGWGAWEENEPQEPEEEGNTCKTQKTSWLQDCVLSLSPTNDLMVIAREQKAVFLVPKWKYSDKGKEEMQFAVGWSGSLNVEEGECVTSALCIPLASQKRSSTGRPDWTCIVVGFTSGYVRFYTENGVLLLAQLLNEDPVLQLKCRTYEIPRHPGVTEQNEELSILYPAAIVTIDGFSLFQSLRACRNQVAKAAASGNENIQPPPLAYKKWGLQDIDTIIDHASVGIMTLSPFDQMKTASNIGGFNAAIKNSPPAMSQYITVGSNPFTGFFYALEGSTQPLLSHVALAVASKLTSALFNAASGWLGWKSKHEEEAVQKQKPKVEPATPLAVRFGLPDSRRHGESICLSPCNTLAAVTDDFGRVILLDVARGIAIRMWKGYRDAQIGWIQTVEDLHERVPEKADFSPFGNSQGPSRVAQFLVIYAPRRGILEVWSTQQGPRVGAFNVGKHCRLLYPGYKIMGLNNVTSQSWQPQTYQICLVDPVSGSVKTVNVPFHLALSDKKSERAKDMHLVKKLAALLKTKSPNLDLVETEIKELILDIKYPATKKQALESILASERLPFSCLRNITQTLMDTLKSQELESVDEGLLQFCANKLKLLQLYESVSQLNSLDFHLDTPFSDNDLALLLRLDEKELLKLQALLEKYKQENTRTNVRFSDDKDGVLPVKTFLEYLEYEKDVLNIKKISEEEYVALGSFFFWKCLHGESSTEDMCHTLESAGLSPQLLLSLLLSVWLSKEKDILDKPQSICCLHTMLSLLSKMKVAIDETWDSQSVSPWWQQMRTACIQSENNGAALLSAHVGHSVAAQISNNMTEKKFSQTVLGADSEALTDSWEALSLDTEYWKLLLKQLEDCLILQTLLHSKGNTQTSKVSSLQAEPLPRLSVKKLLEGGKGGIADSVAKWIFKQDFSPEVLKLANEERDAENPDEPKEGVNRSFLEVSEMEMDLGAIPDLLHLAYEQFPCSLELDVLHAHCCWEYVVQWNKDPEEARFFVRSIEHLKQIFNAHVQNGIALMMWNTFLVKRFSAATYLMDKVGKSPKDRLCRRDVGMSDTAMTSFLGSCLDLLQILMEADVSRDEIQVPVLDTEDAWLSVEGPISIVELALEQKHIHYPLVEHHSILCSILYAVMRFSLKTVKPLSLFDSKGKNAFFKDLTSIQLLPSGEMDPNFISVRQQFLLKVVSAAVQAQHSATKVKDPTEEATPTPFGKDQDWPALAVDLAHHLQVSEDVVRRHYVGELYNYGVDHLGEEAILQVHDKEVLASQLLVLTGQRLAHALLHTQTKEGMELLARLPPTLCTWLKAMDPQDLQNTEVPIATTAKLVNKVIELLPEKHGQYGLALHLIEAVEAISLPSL
inactive: [1] 0 | filanesib 0.049 | zotarolimus 0.101 | idasanutlin 0.01 | alisertib -0.056 | [2] 0.009 | gefitinib 0.017 | [3] -0.103 | lapatinib 0.038 | pictilisib -0.027 | [4] 0.019 | crizotinib -0.064 | [5] -0.024 | [6] 0.213 | duvelisib -0.046 | gandotinib 0.003 | tozasertib 0.048 | [7] 0.119 | doramapimod 0.046 | ispinesib -0.097

RPS9 (UniProt P46781)
inactive: [1] -0.036 | filanesib 0.237 | zotarolimus 0.032 | idasanutlin 0.098 | alisertib -0.101 | [2] -0.083 | gefitinib -0.055 | [3] -0.211 | lapatinib 0.084 | pictilisib -0.195 | [4] -0.075 | crizotinib 0.02 | [5] -0.401 | [6] 0.278 | duvelisib -0.146 | gandotinib 0.188 | tozasertib 0.055 | [7] 0.024 | doramapimod 0.174 | ispinesib -0.04

SHROOM2 (UniProt Q13796)
UniProt Q13796, sequence (Q13796 whole entry, looked up): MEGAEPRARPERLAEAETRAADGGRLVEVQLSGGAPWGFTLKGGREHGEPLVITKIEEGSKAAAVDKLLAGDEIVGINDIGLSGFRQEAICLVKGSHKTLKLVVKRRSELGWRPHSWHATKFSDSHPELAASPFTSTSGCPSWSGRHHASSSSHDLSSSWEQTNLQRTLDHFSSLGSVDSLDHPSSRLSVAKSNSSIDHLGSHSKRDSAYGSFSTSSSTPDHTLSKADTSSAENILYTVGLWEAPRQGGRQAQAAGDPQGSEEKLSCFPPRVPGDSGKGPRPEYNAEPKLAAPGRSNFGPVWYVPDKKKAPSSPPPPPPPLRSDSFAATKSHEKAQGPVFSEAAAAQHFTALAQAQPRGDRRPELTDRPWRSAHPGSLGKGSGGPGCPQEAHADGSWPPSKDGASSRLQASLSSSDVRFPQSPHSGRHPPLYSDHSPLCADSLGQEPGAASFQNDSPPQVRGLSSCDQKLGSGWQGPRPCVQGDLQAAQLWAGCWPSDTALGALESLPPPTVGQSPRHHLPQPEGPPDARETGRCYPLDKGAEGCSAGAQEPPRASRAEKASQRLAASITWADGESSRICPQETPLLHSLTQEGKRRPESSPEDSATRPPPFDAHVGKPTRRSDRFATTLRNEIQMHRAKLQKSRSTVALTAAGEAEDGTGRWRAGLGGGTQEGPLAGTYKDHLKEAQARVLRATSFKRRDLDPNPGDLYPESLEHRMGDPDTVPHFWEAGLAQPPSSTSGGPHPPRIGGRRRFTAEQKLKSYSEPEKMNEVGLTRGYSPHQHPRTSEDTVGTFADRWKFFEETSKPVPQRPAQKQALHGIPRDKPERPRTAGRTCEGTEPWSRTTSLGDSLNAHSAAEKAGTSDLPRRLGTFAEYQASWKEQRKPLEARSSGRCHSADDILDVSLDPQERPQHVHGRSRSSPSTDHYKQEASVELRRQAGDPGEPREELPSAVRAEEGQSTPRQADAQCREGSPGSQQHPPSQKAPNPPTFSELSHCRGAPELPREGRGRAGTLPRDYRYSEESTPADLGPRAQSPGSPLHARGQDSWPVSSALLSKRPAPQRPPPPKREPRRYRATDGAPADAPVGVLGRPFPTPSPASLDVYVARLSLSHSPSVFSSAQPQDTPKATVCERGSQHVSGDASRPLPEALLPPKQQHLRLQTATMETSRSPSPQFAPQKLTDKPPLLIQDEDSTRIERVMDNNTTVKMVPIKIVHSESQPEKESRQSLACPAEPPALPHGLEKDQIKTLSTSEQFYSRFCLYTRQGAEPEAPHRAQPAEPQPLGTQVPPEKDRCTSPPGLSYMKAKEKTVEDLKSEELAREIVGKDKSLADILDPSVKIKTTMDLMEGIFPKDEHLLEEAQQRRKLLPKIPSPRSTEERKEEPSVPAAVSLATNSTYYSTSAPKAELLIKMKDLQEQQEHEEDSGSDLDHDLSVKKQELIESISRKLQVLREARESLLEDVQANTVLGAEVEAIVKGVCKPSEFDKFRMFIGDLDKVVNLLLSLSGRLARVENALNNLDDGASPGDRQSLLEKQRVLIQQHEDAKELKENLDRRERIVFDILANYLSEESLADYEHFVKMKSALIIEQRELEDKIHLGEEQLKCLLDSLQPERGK
inactive: [1] 0.417 | filanesib 0.066 | zotarolimus 0.02 | idasanutlin -0.045 | alisertib -0.027 | [2] 0.237 | gefitinib 0.056 | [3] 0.009 | lapatinib -0.188 | pictilisib 0.226 | [4] 0.093 | crizotinib 0.005 | [5] 0.013 | [6] -0.099 | duvelisib 0.059 | gandotinib 0.397 | tozasertib -0.195 | [7] -0.233 | doramapimod 0.008

SERINC3 (UniProt Q13530)
inactive: [1] -0.015 | filanesib -0.222 | zotarolimus -0.062 | idasanutlin 0.136 | alisertib 0 | [2] -0.17 | gefitinib -0.069 | [3] 0.042 | lapatinib -0.181 | pictilisib 0.181 | [4] 0.15 | crizotinib -0.228 | [5] 0.017 | [6] 0.225 | duvelisib 0.162 | gandotinib -0.088 | tozasertib 0.046 | [7] 0.096 | doramapimod -0.051 | ispinesib -0.17

RBM27 (UniProt Q9P2N5)
inactive: [1] -0.025 | filanesib 0.094 | zotarolimus 0.027 | idasanutlin 0.075 | alisertib 0.02 | [2] -0.058 | gefitinib 0.057 | [3] 0.018 | lapatinib 0.051 | pictilisib -0.08 | [4] 0.006 | crizotinib 0.021 | [5] 0.026 | [6] -0.174 | duvelisib 0.001 | gandotinib -0.019 | tozasertib 0.027 | [7] 0.09 | doramapimod -0.035 | ispinesib -0.122

RPS25 (UniProt P62851)
inactive: [1] 0.006 | filanesib 0.145 | zotarolimus -0.015 | idasanutlin 0.061 | alisertib -0.143 | [2] -0.038 | gefitinib -0.022 | [3] -0.198 | lapatinib 0.038 | pictilisib -0.08 | [4] -0.101 | crizotinib -0.041 | [5] -0.286 | [6] 0.239 | duvelisib -0.083 | gandotinib 0.239 | tozasertib 0.028 | [7] 0.032 | doramapimod 0.178 | ispinesib -0.148

SAFB2 (UniProt Q14151)
inactive: [1] -0.044 | zotarolimus 0.017 | idasanutlin 0.085 | alisertib -0.045 | [2] -0.046 | gefitinib 0 | [3] -0.037 | lapatinib 0.048 | pictilisib -0.032 | [4] -0.079 | crizotinib -0.016 | [5] -0.316 | [6] 0.164 | duvelisib -0.155 | gandotinib 0.184 | tozasertib -0.027 | [7] 0.006 | doramapimod 0.089 | ispinesib -0.043
active: filanesib 0.409

RPS6KA1 isoform 2 (UniProt Q15418)
inactive: [1] 0.087 | filanesib -0.022 | zotarolimus 0.025 | idasanutlin -0.016 | alisertib -0.01 | [2] -0.202 | gefitinib -0.062 | [3] 0 | lapatinib 0.013 | pictilisib -0.053 | [4] 0 | crizotinib -0.259 | [5] 0.138 | [6] -0.066 | duvelisib 0.03 | gandotinib -0.199 | tozasertib 0.002 | [7] 0.066 | doramapimod -0.026 | ispinesib 0.021
